# Source: the supplement of paper PMC8728848
# This is one part of a sample in which the strongest signals are shown more often than they occur.
# How the values were obtained:
# Experiment in all cases: glycan array binding signal (z-score within array); higher = stronger binding
# Settings in all cases: glycan notation: IUPAC condensed, linker removed
# [1] = molecular target: Fuc(a1-2)Gal
# Summary of the method: (§1)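 The binding signal is a Z-score computed within each array and averaged over linkers. Arrays of the same protein sequence at different concentrations or buffers were also averaged together. Data originate from 3228 arrays in the Consortium for Functional Glycomics database, kept only where the protein sequence was available.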
# [2] = molecular target: Fuc(a1-2)Gal(b1-4)GlcNAc(b1-6)GalNAc
# Summary of the method: as §1
# [3] = molecular target: Fuc(a1-2)Gal3S(b1-4)GlcNAc
# Summary of the method: as §1
# [4] = molecular target: Fuc(a1-2)Gal6S(b1-3)GlcNAc
# Summary of the method: as §1
# [5] = molecular target: Fuc(a1-2)[Gal(a1-3)]Gal(b1-3)GlcNAc(b1-3)GalNAc
# Summary of the method: as §1
# [6] = molecular target: Fuc(a1-2)[Gal(a1-3)]Gal(b1-3)GlcNAc(b1-6)GalNAc
# Summary of the method: as §1
# [7] = molecular target: Fuc(a1-2)[Gal(a1-3)]Gal(b1-4)[Fuc(a1-3)]Glc
# Summary of the method: as §1
# [8] = molecular target: Fuc(a1-2)[Gal(a1-4)]Gal(b1-4)GlcNAc
# Summary of the method: as §1
# [9] = molecular target: Fuc(a1-2)[GalNAc(a1-3)]Gal(b1-3)GalNAc(a1-3)[Fuc(a1-2)]Gal(b1-4)GlcNAc
# Summary of the method: as §1
# [10] = molecular target: Fuc(a1-2)[GalNAc(a1-3)]Gal(b1-3)GlcNAc(b1-2)Man(a1-3)[Fuc(a1-2)[GalNAc(a1-3)]Gal(b1-3)GlcNAc(b1-2)Man(a1-6)]Man(b1-4)GlcNAc(b1-4)GlcNAc
# Summary of the method: as §1
# [11] = molecular target: Fuc(a1-2)[GalNAc(a1-3)]Gal(b1-4)GlcNAc(b1-2)Man
# Summary of the method: as §1
# [12] = molecular target: Fuc(a1-2)[GalNAc(a1-3)]Gal(b1-4)GlcNAc(b1-3)Gal(b1-4)GlcNAc(b1-3)Gal(b1-4)GlcNAc
# Summary of the method: as §1
# [13] = molecular target: Fuc(a1-2)[GalNAc(a1-4)]Gal(b1-4)GlcNAc
# Summary of the method: as §1
# [14] = molecular target: Fuc(a1-3)[Gal(b1-4)]GlcNAc(b1-2)Man(a1-3)[Fuc(a1-3)[Gal(b1-4)]GlcNAc(b1-2)Man(a1-6)]Man(b1-4)GlcNAc(b1-4)[Fuc(a1-6)]GlcNAc
# Summary of the method: as §1
# [15] = molecular target: Fuc(a1-3)[Gal(b1-4)]GlcNAc(b1-3)GalNAc
# Summary of the method: as §1
# [16] = molecular target: Gal(a1-3)Gal(b1-3)GlcNAc(b1-6)GalNAc
# Summary of the method: as §1
# [17] = molecular target: Gal(a1-3)Gal(b1-3)[Fuc(a1-4)]GlcNAc(b1-2)Man(a1-3)[Gal(a1-3)Gal(b1-3)[Fuc(a1-4)]GlcNAc(b1-2)Man(a1-6)]Man(b1-4)GlcNAc(b1-4)GlcNAc
# Summary of the method: as §1
# [18] = molecular target: Gal(a1-3)Gal(b1-4)Glc
# Summary of the method: as §1
# [19] = molecular target: Gal(a1-3)Gal(b1-4)GlcNAc(b1-3)GalNAc
# Summary of the method: as §1
# [20] = molecular target: Gal(b1-3)GlcNAc(b1-3)Gal(b1-4)GlcNAc(b1-2)[Gal(b1-3)GlcNAc(b1-3)Gal(b1-4)GlcNAc(b1-6)]Man(a1-6)[Gal(b1-3)GlcNAc(b1-3)Gal(b1-4)GlcNAc(b1-2)Man(a1-3)]Man(b1-4)GlcNAc(b1-4)[Fuc(a1-6)]GlcNAc
# Summary of the method: as §1
# [21] = molecular target: Gal(b1-4)GlcNAc(b1-2)Man(a1-3)[Gal(b1-4)GlcNAc(b1-2)Man(a1-6)]Man(b1-4)GlcNAc(b1-4)GlcNAc
# Summary of the method: as §1
# [22] = molecular target: Gal(b1-4)GlcNAc(b1-2)[Gal(b1-4)GlcNAc(b1-4)]Man(a1-3)[Gal(b1-4)GlcNAc(b1-2)[Gal(b1-4)GlcNAc(b1-6)]Man(a1-6)]Man(b1-4)GlcNAc(b1-4)GlcNAc
# Summary of the method: as §1
# [23] = molecular target: Gal(b1-4)GlcNAc(b1-2)[Gal(b1-4)GlcNAc(b1-6)]Man(a1-6)[Gal(b1-4)GlcNAc(b1-2)Man(a1-3)]Man(b1-4)GlcNAc(b1-4)[Fuc(a1-6)]GlcNAc
# Summary of the method: as §1
# [24] = molecular target: Gal(b1-4)GlcNAc(b1-3)Gal(b1-4)GlcNAc(b1-2)[Gal(b1-4)GlcNAc(b1-3)Gal(b1-4)GlcNAc(b1-6)]Man(a1-6)[Gal(b1-4)GlcNAc(b1-3)Gal(b1-4)GlcNAc(b1-2)Man(a1-3)]Man(b1-4)GlcNAc(b1-4)GlcNAc
# Summary of the method: as §1
# [25] = molecular target: Gal3S(b1-3)[Fuc(a1-4)]GlcNAc
# Summary of the method: as §1
# [26] = molecular target: GalNAc(a1-3)GalNAc
# Summary of the method: as §1
# [27] = molecular target: GalNAc(a1-3)GalNAc(b1-3)Gal(a1-4)Gal(b1-4)GlcNAc
# Summary of the method: as §1
# [28] = molecular target: GalNAc(b1-3)Gal(a1-6)Gal(b1-4)Glc
# Summary of the method: as §1
# [29] = molecular target: GalNAc(b1-4)GlcNAc(b1-2)Man
# Summary of the method: as §1
# [30] = molecular target: GalNAc3S(b1-4)[Fuc(a1-3)]GlcNAc
# Summary of the method: as §1
# [31] = molecular target: GalNAc4S6S(b1-4)GlcNAc
# Summary of the method: as §1
# [32] = molecular target: GlcNAc(a1-4)Gal(b1-4)GlcNAc(b1-3)Gal(b1-4)Glc
# Summary of the method: as §1
# [33] = molecular target: GlcNAc(a1-4)Gal(b1-4)GlcNAc(b1-3)Gal(b1-4)[Fuc(a1-3)]GlcNAc(b1-3)Gal(b1-4)[Fuc(a1-3)]GlcNAc
# Summary of the method: as §1
# [34] = molecular target: GlcNAc(a1-6)Gal(b1-4)GlcNAc
# Summary of the method: as §1
# [35] = molecular target: GlcNAc(b1-3)Fuc
# Summary of the method: as §1
# [36] = molecular target: Kdn(a2-3)Gal(b1-4)[Fuc(a1-3)]GlcNAc
# Summary of the method: as §1
# [37] = molecular target: Man(a1-2)Man(a1-6)[Man(a1-3)]Man(a1-6)[Man(a1-2)Man(a1-2)Man(a1-3)]Man
# Summary of the method: as §1
# [38] = molecular target: Neu5Ac(a2-3)Gal
# Summary of the method: as §1
# [39] = molecular target: Neu5Ac(a2-3)Gal(b1-4)GlcNAc
# Summary of the method: as §1
# [40] = molecular target: Neu5Ac(a2-3)Gal(b1-4)GlcNAc(b1-3)Gal(b1-4)GlcNAc(b1-3)[Neu5Ac(a2-3)Gal(b1-4)GlcNAc(b1-3)Gal(b1-4)GlcNAc(b1-6)]GalNAc
# Summary of the method: as §1
# [41] = molecular target: Neu5Ac(a2-3)Gal(b1-4)GlcNAc(b1-3)[Neu5Ac(a2-3)Gal(b1-4)GlcNAc(b1-6)]GalNAc
# Summary of the method: as §1
# [42] = molecular target: Neu5Ac(a2-3)Gal(b1-4)GlcNAc6S
# Summary of the method: as §1
# [43] = molecular target: Neu5Ac(a2-3)Gal6S(b1-4)GlcNAc
# Summary of the method: as §1
# [44] = molecular target: Neu5Ac(a2-3)[GalNAc(b1-4)]Gal(b1-4)Glc
# Summary of the method: as §1
# [45] = molecular target: Neu5Ac(a2-3)[GalNAc(b1-4)]Gal(b1-4)GlcNAc(b1-3)GalNAc
# Summary of the method: as §1
# [46] = molecular target: Neu5Ac(a2-6)Gal(b1-4)GlcNAc(b1-2)Man(a1-3)[Neu5Ac(a2-3)Gal(b1-4)GlcNAc(b1-2)Man(a1-6)]Man(b1-4)GlcNAc(b1-4)GlcNAc
# Summary of the method: as §1
# [47] = molecular target: Neu5Ac(a2-6)Gal(b1-4)GlcNAc(b1-2)Man(a1-6)[GlcNAc(b1-2)Man(a1-3)]Man(b1-4)GlcNAc(b1-4)GlcNAc
# Summary of the method: as §1
# [48] = molecular target: Neu5Ac(a2-8)Neu5Ac(a2-3)[Gal(b1-3)GalNAc(b1-4)]Gal(b1-4)Glc
# Summary of the method: as §1
# [49] = molecular target: Neu5Ac(a2-8)Neu5Ac(a2-8)Neu5Ac(a2-8)Neu5Ac(a2-3)[GalNAc(b1-4)]Gal(b1-4)Glc
# Summary of the method: as §1
# [50] = molecular target: Neu5Gc(a2-6)Gal(b1-4)GlcNAc
# Summary of the method: as §1
# [51] = molecular target: Neu5Gc(a2-6)GalNAc
# Summary of the method: as §1
binder,measurement,setting,value
Cohesin-hDC-ASGPR (Homo sapiens) (protein) LDDLDAVRIKVDTVNAKPGDTVRIPVRFSGIPSKGIANCDFVYSYDPNVLEIIEIEPGDIIVDPNPDKSFDTAVYPDRKIIVFLFAEDSGTGAYAITKDGVFATIVAKVKEGAPNGLSVIKFVEVGGFANNDLVEQKTQFFDGGANVGDTTEPATPTTPVTTPTTTDDLDAASQNSKFQRDLVTLRTDFSNFTSNTVAEIQALTSQGSSLEETIASLKAEVEGFKQERQAGVSELQEHTTQKAHLGHCPHCPSVCVPVHSEMLLRVQQLVQDLKKLTCQVATLNNNASTEGTCCPVNWVEHQDSCYWFSHSGMSWAEAEKYCQLKNAHLVVINSREEQNFVQKYLGSAYTWMGLSDPEGAWKWVDGTDYATGFQNWKPGQPDDWQGHGLGGGEDCAHFHPDGRWNDDVCQRPYHWVCEAGLGQTSQESHHHHHH,glycan array binding signal (z-score),[1],-0.306
same,glycan array binding signal (z-score),[2],2.81
same,glycan array binding signal (z-score),[3],-0.377
same,glycan array binding signal (z-score),[4],-0.246
same,glycan array binding signal (z-score),[5],-0.407
same,glycan array binding signal (z-score),[6],2.85
same,glycan array binding signal (z-score),[7],-0.481
same,glycan array binding signal (z-score),[8],-0.495
same,glycan array binding signal (z-score),[9],3.55
same,glycan array binding signal (z-score),[10],2.83
same,glycan array binding signal (z-score),[11],2.03
same,glycan array binding signal (z-score),[12],1.93
same,glycan array binding signal (z-score),[13],3.15
same,glycan array binding signal (z-score),[14],-0.501
same,glycan array binding signal (z-score),[15],-0.391
same,glycan array binding signal (z-score),[16],2.9
same,glycan array binding signal (z-score),[17],-0.322
same,glycan array binding signal (z-score),[18],-0.483
same,glycan array binding signal (z-score),[19],-0.475
same,glycan array binding signal (z-score),[20],0.077
same,glycan array binding signal (z-score),[21],-0.447
same,glycan array binding signal (z-score),[22],-0.517
same,glycan array binding signal (z-score),[23],-0.504
same,glycan array binding signal (z-score),[24],1.87
same,glycan array binding signal (z-score),[25],-0.306
same,glycan array binding signal (z-score),[26],2.37
same,glycan array binding signal (z-score),[27],1.97
same,glycan array binding signal (z-score),[28],2.84
same,glycan array binding signal (z-score),[29],2.86
same,glycan array binding signal (z-score),[30],-0.502
same,glycan array binding signal (z-score),[31],-0.516
same,glycan array binding signal (z-score),[32],-0.508
same,glycan array binding signal (z-score),[33],-0.444
same,glycan array binding signal (z-score),[34],-0.439
same,glycan array binding signal (z-score),[35],-0.443
same,glycan array binding signal (z-score),[36],-0.485
same,glycan array binding signal (z-score),[37],-0.48
same,glycan array binding signal (z-score),[38],-0.335
same,glycan array binding signal (z-score),[39],-0.453
same,glycan array binding signal (z-score),[40],-0.339
same,glycan array binding signal (z-score),[41],-0.495
same,glycan array binding signal (z-score),[42],-0.518
same,glycan array binding signal (z-score),[43],-0.517
same,glycan array binding signal (z-score),[44],2.91
same,glycan array binding signal (z-score),[45],1.83
same,glycan array binding signal (z-score),[46],-0.471
same,glycan array binding signal (z-score),[47],-0.387
same,glycan array binding signal (z-score),[48],3.87
same,glycan array binding signal (z-score),[49],2.95
same,glycan array binding signal (z-score),[50],-0.392
same,glycan array binding signal (z-score),[51],2.81
